DAX1 inh-1: inhibitors of DAX1 repression of SF-1 activated StAR promoter | HEK293T StAR-luciferase reporter, SF-1/DAX-1 repression relief | inhibition, % at 6.8 µM | 370,000 compounds, 1.1% hits | AID 652010;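 active = inhibition above the mean over all tested compounds plus 3 SD, cut at about 3.6% in these data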;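 note: 0% = DAX-1 cells with DMSO and 100% = cells lacking DAX-1 with DMSO; higher inhibition means more luminescence from relief of DAX-1 repression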
DAX1 inh-2: inhibitors of human orphan nuclear receptor DAX1 (NR0B1). P51843. HEK293 Gal4-DAX1 luciferase reporter, luminescence. inhibition, % at 6.75 µM. 340,000 compounds, 0.99% hits. AID 504766;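 active = inhibition above the mean over all tested compounds plus 3 SD, cut at about 4.2% in these data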;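 note: 0% = DAX1-transfected cells with DMSO and 100% = empty-vector control cells with DMSO; inhibition shows as a rise in luminescence from relieved DAX1 repression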
hcDAF-12 act: activators of H. contortus DAF-12 nuclear receptor | HEK293 hcDAF-12 lit1-tk-luc reporter, luminescence; 0% DMSO, 100% Δ7-dafachronic acid | activation, % at 6.8 µM | 370,000 compounds, 1.4% hits;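 active = activation above the mean of all tested compounds plus 3 SD, cut at about 5.5% in these data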;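 note: 100% = response to 3 µM Δ7-dafachronic acid high control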
hgDAF12 agonist: activates the H. glycines DAF-12 receptor ligand-binding domain; activation, % at 6.8 µM; 370,000 compounds, 1.8% hits; AID 687014; HEK293 GAL4-hgDAF12 UAS-luciferase reporter, agonist luminescence; normalized to butyrate control;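 active = activation above a cutoff set at the mean of all screened compounds plus 3 SD, cut at about 10% in these data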;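 note: 0% = DMSO wells and 100% = sodium butyrate wells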
ssDAF12 agonist: S. stercoralis DAF-12 activation, primary screen; HEK293 ssDAF-12/GRIP1 lit1-tk-luc reporter, luminescence; % of 3 µM dafachronic acid response; activation, % at 6.8 µM; 370,000 compounds, 1% hits; AID 652126;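 active = activation above the mean over all tested compounds plus 3 SD, cut at about 0.9% in these data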;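 note: 0% = DMSO-only wells and 100% = 3 µM delta7-dafachronic acid wells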
LXRb hcDAF ctr: counter-screen for hcDAF-12 agonists: agonists of human LXR-beta; shares compounds with hcDAF-12 act; HEK293 Gal4-LXR tk-luc reporter, luminescence, 24 h; normalized: DMSO 0%, positive control 100%; activation, % at 6.8 µM; 3,400 tested, under 10 active; AID 743027;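 active = mean percent activation of the reporter above a cutoff set as the average over tested compounds plus their standard deviation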
Target sequence (P55055 whole entry, looked up, the tested form may be a part): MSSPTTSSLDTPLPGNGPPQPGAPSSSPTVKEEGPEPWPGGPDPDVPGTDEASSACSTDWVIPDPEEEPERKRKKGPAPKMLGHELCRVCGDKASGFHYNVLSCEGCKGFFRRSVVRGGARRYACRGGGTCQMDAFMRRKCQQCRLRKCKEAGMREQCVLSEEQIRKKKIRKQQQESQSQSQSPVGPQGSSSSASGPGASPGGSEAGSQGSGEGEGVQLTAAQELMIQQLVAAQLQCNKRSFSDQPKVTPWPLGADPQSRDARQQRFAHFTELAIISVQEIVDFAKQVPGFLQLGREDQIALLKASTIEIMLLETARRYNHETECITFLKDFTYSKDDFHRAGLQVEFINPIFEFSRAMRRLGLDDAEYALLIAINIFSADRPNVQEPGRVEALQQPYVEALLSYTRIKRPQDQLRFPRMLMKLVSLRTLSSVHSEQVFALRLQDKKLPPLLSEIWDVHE
hcDAF12 ag: confirmation of H. contortus DAF-12 agonists; shares compounds with hcDAF-12 act; HEK293 hcDAF-12 lit1-tk-luc reporter, luminescence; % of Δ7-dafachronic acid response; activation, % at 6.8 µM; 3,400 compounds, 61% hits; AID 743032;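 active = mean activation across triplicate tests above the threshold derived from the earlier primary screen, cut at about 5.5% in these data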;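 note: 0% = DMSO only wells and 100% = 3 µM Δ7-dafachronic acid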
Active calls of the source: *; . = not tested or not shown. In the library only some 4.1% were active in any assay of this set; here they are far more common.

SMILES	DAX1 inh-1	DAX1 inh-2	hcDAF-12 act	hgDAF12 agonist	ssDAF12 agonist	LXRb hcDAF ctr	hcDAF12 ag
CC(CCN1CCC(C(O)(c2ccccc2)c2ccccc2)CC1)Oc1ccc(F)cc1 (configuration not stated)	0.4	.	0.6	0.0	-0.4	.	.
COc1ccc(S[C@]2(C(=O)N3CCN(c4ncccn4)CC3)CC(=O)N(c3ccc(OC)cc3)[C@@H]2c2ccc(OC)cc2)cc1	-1.5	.	0.7	-6.0	-1.2	.	.
CCc1ccc(NC(=O)Cn2nnc(-c3ccc(C)cc3-n3cnnn3)n2)cc1	0.5	-1.2	-2.4	2.5	-1.6	.	.
N/C(=N\OC(=O)c1cccs1)c1cccnc1	0.5	3.0	3.0	3.1	-0.6	.	.
COc1cccc(-n2c(SCC(=O)N3CCCCC3)nc3c([nH]c4ccccc43)c2=O)c1	1.3	-0.2	7.0*	2.3	0.2	-0.2	3.9
CSCCC(NS(=O)(=O)c1ccc2c(c1)oc(=O)n2C)C(=O)NCc1ccc(C)cc1 (configuration not stated)	0.4	1.7	-1.4	1.1	-1.3	.	.
COc1ccccc1-c1nc(-c2ccccn2)no1	2.8	-3.2	8.6*	7.8	-0.3	1.0	10.3*
COc1ccc(Nc2nccc3c2ncn3C)cc1	3.5	1.0	6.6*	11.4*	0.3	1.5	5.4
CCOc1ncccc1C(=O)OCC(=O)c1cccc(Br)c1	-0.3	-0.8	-2.0	-0.2	-0.8	.	.
C#CCN1CC(N(C)CCOC(=O)c2occ3ccccc23)CS1(=O)=O (configuration not stated)	0.6	.	-2.0	-1.6	-1.4	.	.
Cc1ccc(-c2nc(NCc3cccnc3)c3ccccc3n2)cc1	0.5	0.2	6.8*	0.1	-0.2	-0.3	4.4
Cc1ccc(/C=C/c2nc3ccccc3[nH]2)o1	2.0	0.9	8.3*	7.7	0.0	0.9	8.4*
CCOc1ccccc1C(=O)NCC(=O)Nc1ccc(-c2ccccc2)cc1	0.3	3.1	6.6*	1.8	0.7	0.0	3.7
Cn1c(COc2ccc(F)cc2)nc2ccccc21	0.7	2.2	4.1	9.3	-0.2	.	.
O=C(CCNC(=O)c1ccccc1Cl)NCCCSc1ccccc1	-0.1	-0.2	-0.9	-0.5	-0.7	.	.
CCCCCCCCN1C(=O)[C@@H](CC(=O)NCc2cccs2)C[C@@]2(C(=O)OC)C1=C[C@H](COCc1ccccc1)O[C@@H]2C	0.2	.	-1.9	0.0	0.7	.	.
COc1ccc(-n2c(SCC(=O)Nc3ccc(NC(C)=O)cc3)nc3c([nH]c4ccccc43)c2=O)cc1OC	-0.7	0.2	9.6*	-0.3	1.0*	-0.2	6.7*
CSc1ccc(C(=O)N2CCc3ccc(NC(=O)c4ccccn4)cc3C2)cc1	1.3	-0.2	-0.1	3.2	-1.4	.	.
O=C(Nc1ccc2c(c1)OCO2)c1cc(C2CCCCN2C(=O)CCc2ccccc2)on1 (configuration not stated)	-1.2	.	-0.9	0.3	-0.9	.	.
CC(C)(C)c1ccc(C(=O)NCCc2ccccc2)cc1	2.6	-1.0	6.6*	11.4*	0.7	2.1	11.7*
COc1ccc(/C=N\NC(=O)CCc2c(C)n[nH]c2C)c(OC)c1OC	0.3	-0.5	3.4	5.0	-0.1	.	.
O=C(CCc1ccccc1)N[C@H]1/C(=N/O)CCC[C@]12C(=O)N(Cc1ccccc1)c1ccccc12	-1.3	.	-2.6	1.6	-1.5	.	.
Cc1onc(-c2c(Cl)cccc2Cl)c1NC(=O)N1CCSCC1	3.5	4.2*	8.0*	10.6*	1.8*	-0.2	0.3
N/C(=N\OC(=O)c1ccccc1Cl)c1ccc(Cl)cc1	1.6	1.9	9.1*	9.1	1.5*	1.4	14.7*
O=C(NC(=S)NC1CCCCCCCCCCC1)c1cccnc1	0.6	1.0	1.9	-1.6	-1.1	.	.
SMILES	DAX1 inh-1	DAX1 inh-2	hcDAF-12 act	hgDAF12 agonist	ssDAF12 agonist	LXRb hcDAF ctr	hcDAF12 ag
Cc1cc(C(=O)Nc2ccc3c(c2)OCCO3)c(C)o1	3.2	0.5	4.4	8.8	-0.4	.	.
O=C(NCc1ccccc1Cl)c1ccc2ccccc2n1	0.1	-0.1	7.7*	10.7*	1.1*	0.7	9.1*
O=C(NN=C(c1ccccc1)c1ccccn1)c1ccccc1	-5.4	-2.9	-2.3	-9.8	-1.7	.	.
COc1ccc2oc(C(=O)OCC(=O)N(C)CC(=O)Nc3ccc(F)cc3)c(C)c2c1	1.7	1.1	-1.9	2.0	-1.1	.	.
COC(=O)[C@@]12CCCCC=C1N(CCc1ccc(Cl)cc1)C(=O)[C@H]2CC(=O)NCCC(C)C	-1.5	.	-1.3	-2.1	-1.4	.	.
C=CCNc1nc(-c2ccc(OC)cc2OC)cs1	2.7	2.9	8.1*	11.1*	-0.2	1.0	8.0*
CC(=O)n1cc(CO)c2ccccc21	0.6	-0.1	7.2*	0.0	-0.7	0.0	2.9
O=C1c2cccc(NCCNCCO)c2C(=O)c2cccc(NCCNCCO)c21	-5.5	-0.8	8.9*	-0.5	0.7	2.4	14.5*
Clc1ccc(-c2cnn3c(-c4ccncc4)ccnc23)cc1	3.1	3.6	7.2*	13.1*	-0.1	1.5	8.4*
O=C1Nc2ccccc2SC1=Cc1ccccc1	0.8	1.8	5.2	2.0	-0.5	.	.
C=CCn1c(SCC(=O)N2CCN(c3ccccc3)CC2)nc2c([nH]c3ccccc32)c1=O	0.7	2.7	9.4*	1.8	-0.4	-0.2	4.5
O=S(=O)(c1cccs1)N1CN(CC2CCCO2)c2nc3ccccc3nc21 (configuration not stated)	0.7	-0.1	-1.7	-0.2	-1.2	.	.
Cc1ccc(-c2nc3cc(C)c(Br)c(C)n3c2CC2CCCCC2)cc1	1.5	.	7.7*	6.9	1.7*	-0.2	3.7
O=C(COC(=O)c1cc([N+](=O)[O-])ccc1Cl)NC1CCCC1	-0.5	1.2	10.2*	0.6	-0.3	-0.2	0.1
COCC1CCCN(C(=O)c2cc(COc3ccc4ncccc4c3)on2)C1 (configuration not stated)	-8.6	-2.1	-4.8	-7.7	-2.0	.	.
CSCCC(NC(=O)c1ccc(Cl)cc1)C(=O)OCC(=O)Nc1cc(Cl)ccc1C#N (configuration not stated)	-0.3	0.4	7.5*	0.9	0.3	-0.3	3.3
